From PubChem BioAssay
Compounds with a hit are over-represented: about 19% of the library has one in this group of screens.
BCR signal inh: blocks chronic active B-cell receptor signaling. 340,000 compounds, 0.05% hits. Potency, µM (top dose mostly 46.1 µM), hits mostly inhibitors. ABC-DLBCL IkBa-CBG/CBR reporter, luminescence ratio, 4 h; active = well fitted inhibition curve with a large enough effect in the signal ratio, with a control signal flat, not every such curve was filed as active; inconclusive = small, poorly fitted or top-dose-only effect, or effect the other way, or a change in a side signal; the % refers to the signal ratio
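Compounds up to 46 uM were incubated four hours with TMD8 cells whose green CBG68 luciferase is fused to IkappaBalpha; red CBR luminescence normalised the signal, and concentration-effect curves were fitted to fusion, red and ratio data.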
DT40 TDP1 CPT: DT40-hTDP1 cell growth loss with CPT; chicken DT40 Tdp1-/-;hTDP1 cells + 20 nM CPT, ATP luminescence, 48 h; 420,000 compounds, 12% hits; Potency, µM (titrated, usually from 46.2 µM), most hits filed as inhibitors; also: nearly all actives have a fitted effect of over 55% in size
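Chicken DT40 Tdp1-/- cells complemented with human TDP1, 400 cells/well, exposed to compounds plus 20 nM camptothecin for at least 48 h at 37 C; viability read as ATP content by CellTiter-Glo luminescence.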
TDP1 cell noCPT: qHTS for Inhibitors of human tyrosyl-DNA phosphodiesterase 1 (TDP1): qHTS in cells in absence of CPT | DT40 Tdp1-/- hTDP1 cells, no CPT, ATP luminescence, 48 h | Potency, µM (top dose mostly 46.2 µM), usual class: inhibitors | 420,000 compounds, 15% hits | AID 686978, 2013; also: nearly all actives have a fitted effect of over 55% in size
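No-CPT arm: Tdp1-/-;hTDP1 DT40 cells (400/well) plus compounds, incubated ≥48 hr at 37 °C. Readout CellTiter-Glo luminescence.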
MCF10A rerep: inducers of DNA re-replication in MCF 10A breast cells | 350,000 compounds, 2.9% hits | MCF 10A DNA re-replication, Hoechst nuclear intensity, 48 h | Potency, µM (doses to about 46.1 µM), most hits filed as activators; also: nearly all actives have a fitted effect of over 50% in size
SW480 rereplic: DNA re-replication induction in SW480 cells; SW480 DNA re-replication, Hoechst DNA content imaging, 48 h; Potency, µM (doses to about 46.1 µM), usual class: activators; 340,000 compounds, 1.8% hits; also: nearly all actives have a fitted effect of over 55% in size
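Per well, 250 cells were exposed to pinned compound for 48 hr. Nuclear DNA was visualised with Hoechst (40 min, 37 C) and total object intensity recorded by fluorescence scanning.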
IL1B secr inh: inflammasome signaling inhibition, IL-1 beta readout; THP-1 LPS/ATP IL-1B secretion, AlphaLISA, 16 h; stronger effect = lower value; activity change, % at 57.5 µM; 360,000 compounds, 4.7% hits; AID 743279; in the data active = activity change below about -50%; inconclusive = mostly about -30% to -49%
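Secreted IL-1B measured by AlphaLISA bead assay after 16 h compound exposure of THP-1 cells; compounds (final up to 57.5 uM) added 1 h before LPS (250 ng/mL) and ATP (1.25 mM) stimulation; lower signal means less secretion.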
Hits are given with their value; - = inactive; ? = inconclusive; . = no result shown; ! = a repeat was not active; [ ] = dose if it differs, or a comment. Unless noted, calls follow the shape of the dose curve; as a rule, active = well fitted curve in the direction sought with a large enough effect; inconclusive = small, poorly fitted or top-dose-only effect, or another doubt; inactive = no such curve, though single readings can be large; an effect the other way counts as inactive or inconclusive.

SMILES	BCR signal inh	DT40 TDP1 CPT	TDP1 cell noCPT	MCF10A rerep	SW480 rereplic	IL1B secr inh
COc1cccc(C(=O)NC(=S)Nc2ccc(N3CCCC3)cc2)c1	?	?	16.4µM	-	-	-57.4
CO/N=C/c1ccc(Sc2ccccc2)c([N+](=O)[O-])c1	?	-	?	?	-	-
COc1cc(/C=C2/SC(=S)N(CCC(=O)Nc3cccnc3)C2=O)cc(OC)c1OC	.	?	?	.	.	-
CCOC(=O)[C@]12CCCC=C1N(Cc1ccc(Cl)cc1Cl)C(=O)[C@H](CC(=O)NCCCCc1ccccc1)C2	.	?	?	.	.	-
Cn1c(=O)c2c(c3ccccc31)OC(=O)CC2c1ccc(C(F)(F)F)cc1 (stereo not drawn)	.	-	-	.	.	.
Cc1cc(C(=O)Nc2ccncc2)ccc1[N+](=O)[O-]	-	?	15µM	-	-	-
Cn1c(=O)c2cc(NC(=O)NCc3ccccc3)ccc2n1Cc1ccc(Cl)cc1	.	?	?	.	.	-
OC(CNCc1cccnc1)COc1ccc2ccccc2c1 (stereo not drawn)	-	-	-	-	-	-
Cc1ccc2c(c1)C(=O)C(=O)N2Cc1ccc(OCCC(C)C)cc1	.	0.41µM	0.41µM	.	.	.
O=C(O)c1ccc(N/N=C/c2ccc(-c3ccccc3Cl)o2)cc1	?	-	-	?	16.4µM	-
CN(C)c1nc(Cl)nc2c1nc(Cl)n2C1CCCCO1 (stereo not drawn)	.	-	-	-	-	-
Cc1[nH][nH]c(=O)c1N=Nc1ccc(S(N)(=O)=O)cc1	.	-	-	?	?	-
Cc1ccc(-n2nc(C)c3c(C)cc(=O)n(CC(=O)NC(C)c4ccccc4)c32)cc1 (stereo not drawn)	.	-	-	.	.	.
COC(=O)C=C1CCC2C3CCC4=CC(=O)C(Br)CC4(C)C3C(=O)CC12C (stereo not drawn)	.	?	16µM	?	?	-95
Cc1ccc(N=Cc2c(O)n(-c3ccc4c(c3)OCO4)c(=O)c3ccccc23)cc1	-	?	?	?	?	-
Fc1ccc(-n2ncc3c(Nc4ccc5c(c4)OCCO5)ncnc32)cc1	?	13µM	29µM	.	.	.
COc1cc(CC(=O)NC2CCCc3ccccc32)cc(OC)c1OC (stereo not drawn)	-	?	?	-	-	-
CCOC(=O)c1nnc(-c2ccccc2)nc1Sc1c(Cl)cccc1Cl	?	20.6µM	16.4µM	14.6µM	?	-116.1
COCC(C)n1c(-c2ccc3c(c2)NC(=O)CO3)csc1=Nc1ccc(OC(F)F)cc1 (stereo not drawn)	?	5.17µM	6.51µM	3.26µM	?	-
Cc1ccc2nc(-c3cccc(NC(=O)c4ccco4)c3)[nH]c2c1	?	?	-	-	-	-
Cn1c2nc3ccccc3c-2nc2ccccc21	.	18µM	8.2µM	.	.	-
CSc1ccc(CCNC(=O)c2ccc3c(c2)nc2n3CCC(C)C2)cc1 (stereo not drawn)	.	20.6µM	13µM	.	.	.
COc1ccc(C(=O)N2CCN(c3cccc(C)c3C)CC2)cc1S(=O)(=O)NC1CC1	?	?	23µM	-	-	-
Cc1ccc2[nH]nc(C(=O)N3CCCC(C(=O)c4ccc(Cl)cc4)C3)c2c1 (stereo not drawn)	?	?	16.4µM	?	-	-
CCOC(=O)N1CCN(Cc2nc3cc(NC(=O)C(C)C)ccc3n2C(C)C)CC1	.	5.17µM	2.59µM	.	.	.
SMILES	BCR signal inh	DT40 TDP1 CPT	TDP1 cell noCPT	MCF10A rerep	SW480 rereplic	IL1B secr inh
CCOC(=O)c1c(NC(=O)COc2ccc(C)cc2C(C)(C)C)sc2c1CCC(C)C2 (stereo not drawn)	.	-	-	.	.	.
COCCSc1nnc(NC(=O)CCS(=O)(=O)c2ccccc2)s1	?	7.3µM	13µM	?	?	-103
CCCCn1c(CCc2ccccc2)nc2cc3[nH]c(=O)c(C(C)C)nc3cc21	?	?	?	?	-	-
CCOC(=O)c1cc(C)n(CC2CCC(C(=O)Nc3cccc(Cl)c3)CC2)c1C (stereo not drawn)	-	?	16µM	.	.	.
COc1ccccc1C(CNC(=O)C(CCSC)NS(=O)(=O)c1ccccc1F)N1CCCC1 (stereo not drawn)	-	-	-	-	-	-
CCN(c1ccccc1)S(=O)(=O)c1ccc(C(=O)Nc2cccc(NC(C)=O)c2)cc1	-	?	-	-	-	-
CCc1sc(C(=O)Nc2nc(-c3ccccn3)cs2)cc1C	-	2.91µM	4.11µM	?	?	-
CCN(CC)C(=O)CSc1nc2cc3c(cc2c(=O)n1CCCCCC(=O)NCc1ccc(OC)cc1)OCO3	?	?	?	18µM	-	-65
CCOc1ccc(NC(=O)Nc2c(C)n(C)n(-c3ccccc3)c2=O)cc1	-	-	-	-	?	-
COc1ccccc1CN(C)C(=O)COC(=O)c1ccc(Cl)nc1	-	-	?	-	-	-
O=CN1CCN(C(=O)c2cc3cc(Cl)ccc3[nH]2)CC1	-	-	?	?	5.2µM	-
COc1c(O)cc2oc(-c3ccc(O)cc3)cc(=O)c2c1O	?	29µM	?	-	-	-
CN(CC(=O)Nc1cccc(F)c1)CC(=O)NC(c1ccccc1)c1ccccc1	-	23.1µM	?	-	-	-
COC(=O)C1=C(O)C(C(=O)OC)C(c2ccc(C)cc2)C(C#N)(C#N)C1c1ccc(C)cc1 (stereo not drawn)	-	5.2µM	4.1µM	?	?	-
Cc1[nH]c2ccc(C(=O)O)cc2c1C	?	-	-	23.1µM	25.9µM	-
COc1ccc(OC)c(C(=O)N2CCOc3ccc(C(C)(O)CN(C)C)cc3C2)c1 (stereo not drawn)	.	-[9.04 µM]	-	.	.	.
